Source: PubChem BioAssay
Values without a mark were called inactive. Active and inactive are the calls of the source.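 The calls were made as follows, unless noted: active = normalized viability below 100% at a tested concentration; inactive = the rest.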

Key:
[1] = ovarian cancer cell viability with rucaparib, profiling panel, oncology-focused library, rucaparib conditional (AID 1508598); details: patient-derived ovarian cancer cells, CellTiter-Glo viability, 144 h, hits give low values
[2] = target: NAD(+) hydrolase SARM1 (Homo sapiens) (UniProt Q6SZW1); assay: SARM1 TIR NADase inhibitors, cell lysate, NAD-Glo luminescence (AID 1508614;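 active = compound whose remaining NAD level is above about 45 nM, limit read from the data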;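 also: higher remaining NAD means stronger inhibition of SARM1 NADase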); details: SAM-TIR HEK293T lysate NADase, at 1 µM, hits give high values
[3] = at 0.000305 µM, OCI-C5x cells, with rucaparib 10 µM, 100% = cells with rucaparib alone
[4] = at 0.000305 µM, OCI-C5x cells, without rucaparib
[5] = at 0.000305 µM, OCI-P5x cells, with rucaparib 20 µM, 100% = cells with rucaparib alone
[6] = at 0.000305 µM, OCI-P5x cells, without rucaparib
[7] = at 0.00122 µM, OCI-C5x cells, with rucaparib 10 µM, 100% = cells with rucaparib alone
[8] = at 0.00122 µM, OCI-C5x cells, without rucaparib
[9] = at 0.00122 µM, OCI-P5x cells, with rucaparib 20 µM, 100% = cells with rucaparib alone
[10] = at 0.00122 µM, OCI-P5x cells, without rucaparib
[11] = at 0.00488 µM, OCI-C5x cells, with rucaparib 10 µM, 100% = cells with rucaparib alone
[12] = at 0.00488 µM, OCI-C5x cells, without rucaparib
[13] = at 0.00488 µM, OCI-P5x cells, with rucaparib 20 µM, 100% = cells with rucaparib alone
[14] = at 0.00488 µM, OCI-P5x cells, without rucaparib
[15] = at 0.0195 µM, OCI-C5x cells, with rucaparib 10 µM, 100% = cells with rucaparib alone
[16] = at 0.0195 µM, OCI-C5x cells, without rucaparib
[17] = at 0.0195 µM, OCI-P5x cells, with rucaparib 20 µM, 100% = cells with rucaparib alone
[18] = at 0.0195 µM, OCI-P5x cells, without rucaparib
[19] = at 0.0781 µM, OCI-C5x cells, with rucaparib 10 µM, 100% = cells with rucaparib alone
[20] = at 0.0781 µM, OCI-C5x cells, without rucaparib
[21] = at 0.0781 µM, OCI-P5x cells, with rucaparib 20 µM, 100% = cells with rucaparib alone
[22] = at 0.0781 µM, OCI-P5x cells, without rucaparib
[23] = at 0.313 µM, OCI-C5x cells, with rucaparib 10 µM, 100% = cells with rucaparib alone
[24] = at 0.313 µM, OCI-C5x cells, without rucaparib
[25] = at 0.313 µM, OCI-P5x cells, with rucaparib 20 µM, 100% = cells with rucaparib alone
[26] = at 0.313 µM, OCI-P5x cells, without rucaparib
[27] = at 1.25 µM, OCI-C5x cells, with rucaparib 10 µM, 100% = cells with rucaparib alone
[28] = at 1.25 µM, OCI-C5x cells, without rucaparib
[29] = at 1.25 µM, OCI-P5x cells, with rucaparib 20 µM, 100% = cells with rucaparib alone
[30] = at 1.25 µM, OCI-P5x cells, without rucaparib
[31] = at 5 µM, OCI-C5x cells, with rucaparib 10 µM, 100% = cells with rucaparib alone
[32] = at 5 µM, OCI-C5x cells, without rucaparib
[33] = at 5 µM, OCI-P5x cells, with rucaparib 20 µM, 100% = cells with rucaparib alone
[34] = at 5 µM, OCI-P5x cells, without rucaparib

Sequence of NAD(+) hydrolase SARM1 (Homo sapiens) (Q6SZW1 whole entry, looked up): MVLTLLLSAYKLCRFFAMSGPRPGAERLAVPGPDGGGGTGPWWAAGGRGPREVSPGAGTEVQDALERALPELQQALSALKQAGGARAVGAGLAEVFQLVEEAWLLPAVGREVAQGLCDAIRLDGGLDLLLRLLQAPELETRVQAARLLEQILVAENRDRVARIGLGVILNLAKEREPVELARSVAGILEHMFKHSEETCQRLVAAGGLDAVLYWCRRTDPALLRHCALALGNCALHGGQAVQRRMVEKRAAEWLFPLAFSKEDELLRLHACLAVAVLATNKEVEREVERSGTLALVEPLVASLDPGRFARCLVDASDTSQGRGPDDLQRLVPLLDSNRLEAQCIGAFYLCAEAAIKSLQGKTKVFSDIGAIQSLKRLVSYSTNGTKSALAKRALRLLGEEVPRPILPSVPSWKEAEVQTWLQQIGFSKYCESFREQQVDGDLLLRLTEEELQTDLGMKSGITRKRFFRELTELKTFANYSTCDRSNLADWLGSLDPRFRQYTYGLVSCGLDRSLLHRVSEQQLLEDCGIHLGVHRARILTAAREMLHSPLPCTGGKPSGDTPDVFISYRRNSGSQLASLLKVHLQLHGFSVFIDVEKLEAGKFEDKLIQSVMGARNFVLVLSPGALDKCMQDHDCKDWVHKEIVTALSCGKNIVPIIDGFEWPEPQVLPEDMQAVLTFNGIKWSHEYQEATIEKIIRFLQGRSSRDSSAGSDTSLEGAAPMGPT

For `CC1(C)C=C(CN2C/C(=C/c3ccc(F)cc3)C(=O)/C(=C/c3ccc(F)cc3)C2)C(C)(C)N1O`, which viability [1, 3] is on record?
The viability was 136%.

And the viability [1, 4]?
Its viability is 110%.

What about the viability [1, 5] of the same compound?
Its viability is 90.6% (active).

And the viability [1, 6]?
Its viability is 90.1% (active).

And the viability [1, 7]?
The viability was 117%.

And the viability [1, 8]?
The viability was 106%.

And the viability [1, 9]?
Its viability is 80% (active).

What about the viability [1, 10] of the same compound?
The viability was 81.9% (active).

And the viability [1, 11]?
The viability was 131%.

What about the viability [1, 12] of the same compound?
Its viability is 112%.

What about the viability [1, 13] of the same compound?
Its viability is 74.5% (active).

What about the viability [1, 14] of the same compound?
Its viability is 83.8% (active).

What about the viability [1, 15] of the same compound?
The viability was 127%.

What about the viability [1, 16] of the same compound?
Its viability is 112%.

And the viability [1, 17]?
The viability was 71% (active).

What about the viability [1, 18] of the same compound?
Its viability is 81.9% (active).

And the viability [1, 19]?
Its viability is 124%.

What about the viability [1, 20] of the same compound?
The viability was 117%.

What about the viability [1, 21] of the same compound?
Its viability is 102%.

And the viability [1, 22]?
Its viability is 106%.

What about the viability [1, 23] of the same compound?
Its viability is 125%.

And the viability [1, 24]?
The viability was 109%.

And the viability [1, 25]?
Its viability is 96.7% (active).

What about the viability [1, 26] of the same compound?
The viability was 103%.

And the viability [1, 27]?
Its viability is 127%.

What about the viability [1, 28] of the same compound?
The viability was 118%.

What about the viability [1, 29] of the same compound?
Its viability is 102%.

And the viability [1, 30]?
The viability was 105%.

What about the viability [1, 31] of the same compound?
The viability was 124%.

And the viability [1, 32]?
Its viability is 115%.

What about the viability [1, 33] of the same compound?
Its viability is 55.9% (active).

And the viability [1, 34]?
The viability was 97.4% (active).

With `COc1cccc(-c2cc(F)ccc2[C@H]2Cc3nc(N)nc(C)c3C(=O)N2)n1` as the compound, how does the viability [1, 3] read?
The viability was 108%.

What about the viability [1, 4] of the same compound?
Its viability is 122%.

And the viability [1, 5]?
Its viability is 108%.

And the viability [1, 6]?
The viability was 113%.

And the viability [1, 7]?
The viability was 117%.

What about the viability [1, 8] of the same compound?
Its viability is 135%.

What about the viability [1, 9] of the same compound?
Its viability is 101%.

And the viability [1, 10]?
The viability was 112%.

And the viability [1, 11]?
Its viability is 134%.

What about the viability [1, 12] of the same compound?
Its viability is 141%.

And the viability [1, 13]?
The viability was 53.5% (active).

What about the viability [1, 14] of the same compound?
Its viability is 34.2% (active).

And the viability [1, 15]?
The viability was 93.9% (active).

What about the viability [1, 16] of the same compound?
Its viability is 41.2% (active).

And the viability [1, 17]?
Its viability is 16.9% (active).

And the viability [1, 18]?
Its viability is 8.17% (active).

What about the viability [1, 19] of the same compound?
The viability was 23.6% (active).

What about the viability [1, 20] of the same compound?
The viability was 13.1% (active).

What about the viability [1, 21] of the same compound?
Its viability is 10.3% (active).

And the viability [1, 22]?
The viability was 7.46% (active).

And the viability [1, 23]?
The viability was 11.3% (active).

What about the viability [1, 24] of the same compound?
Its viability is 8.63% (active).

And the viability [1, 25]?
Its viability is 6.73% (active).

And the viability [1, 26]?
The viability was 5.16% (active).

What about the viability [1, 27] of the same compound?
The viability was 10.2% (active).

And the viability [1, 28]?
Its viability is 7.01% (active).

And the viability [1, 29]?
Its viability is 5.14% (active).

And the viability [1, 30]?
The viability was 4.54% (active).

What about the viability [1, 31] of the same compound?
The viability was 9.37% (active).

What about the viability [1, 32] of the same compound?
Its viability is 7.01% (active).

What about the viability [1, 33] of the same compound?
The viability was 4.5% (active).

And the viability [1, 34]?
The viability was 3.25% (active).

With `CC(=O)OCC(=O)[C@@]1(O)CC[C@H]2[C@@H]3CCC4=CC(=O)C=C[C@]4(C)[C@@]3(Cl)[C@@H](Cl)C[C@@]21C` as the compound, how does the remaining NAD [2] read?
The remaining NAD was 10 nM.

Which viability [1, 3] does the source give for `COc1cccc2c1C(=O)c1c(O)c3c(c(O)c1C2=O)C[C@@](O)(C(=O)CO)C[C@H]3O[C@H]1C[C@H](N)[C@H](O)[C@H](C)O1` here?
The viability was 127%.

What about the viability [1, 4] of the same compound?
Its viability is 120%.

And the viability [1, 5]?
Its viability is 109%.

What about the viability [1, 6] of the same compound?
Its viability is 109%.

What about the viability [1, 7] of the same compound?
The viability was 111%.

What about the viability [1, 8] of the same compound?
The viability was 111%.

What about the viability [1, 9] of the same compound?
The viability was 110%.

What about the viability [1, 10] of the same compound?
Its viability is 106%.

And the viability [1, 11]?
The viability was 118%.

What about the viability [1, 12] of the same compound?
The viability was 117%.

What about the viability [1, 13] of the same compound?
The viability was 104%.

And the viability [1, 14]?
Its viability is 108%.

And the viability [1, 15]?
The viability was 130%.

What about the viability [1, 16] of the same compound?
The viability was 110%.

What about the viability [1, 17] of the same compound?
The viability was 103%.

And the viability [1, 18]?
Its viability is 106%.

What about the viability [1, 19] of the same compound?
The viability was 115%.

What about the viability [1, 20] of the same compound?
The viability was 103%.

And the viability [1, 21]?
Its viability is 97.4% (active).

And the viability [1, 22]?
The viability was 82% (active).

And the viability [1, 23]?
The viability was 164%.

What about the viability [1, 24] of the same compound?
The viability was 125%.

What about the viability [1, 25] of the same compound?
The viability was 58.8% (active).

What about the viability [1, 26] of the same compound?
The viability was 32.7% (active).

What about the viability [1, 27] of the same compound?
Its viability is 50% (active).

And the viability [1, 28]?
The viability was 16.5% (active).

What about the viability [1, 29] of the same compound?
Its viability is 10.3% (active).

And the viability [1, 30]?
The viability was 13.8% (active).

What about the viability [1, 31] of the same compound?
Its viability is 4.6% (active).

What about the viability [1, 32] of the same compound?
The viability was 1.33% (active).

And the viability [1, 33]?
Its viability is 5.65% (active).

What about the viability [1, 34] of the same compound?
The viability was 8.22% (active).

Which viability [1, 3] does the source give for `O=C1[C@H](CC[C@H](O)c2ccc(F)cc2)[C@H](c2ccc(O)cc2)N1c1ccc(F)cc1` here?
Its viability is 109%.

What about the viability [1, 4] of the same compound?
Its viability is 121%.

What about the viability [1, 5] of the same compound?
The viability was 106%.

What about the viability [1, 6] of the same compound?
The viability was 117%.

And the viability [1, 7]?
The viability was 107%.

What about the viability [1, 8] of the same compound?
Its viability is 117%.

What about the viability [1, 9] of the same compound?
The viability was 107%.

And the viability [1, 10]?
Its viability is 114%.

What about the viability [1, 11] of the same compound?
Its viability is 111%.

What about the viability [1, 12] of the same compound?
Its viability is 114%.

What about the viability [1, 13] of the same compound?
The viability was 101%.

And the viability [1, 14]?
Its viability is 112%.

What about the viability [1, 15] of the same compound?
The viability was 109%.

What about the viability [1, 16] of the same compound?
The viability was 118%.

And the viability [1, 17]?
Its viability is 104%.

And the viability [1, 18]?
The viability was 106%.

What about the viability [1, 19] of the same compound?
The viability was 107%.

What about the viability [1, 20] of the same compound?
Its viability is 108%.

And the viability [1, 21]?
Its viability is 98% (active).

And the viability [1, 22]?
Its viability is 102%.

And the viability [1, 23]?
Its viability is 111%.

What about the viability [1, 24] of the same compound?
Its viability is 111%.

And the viability [1, 25]?
The viability was 94.9% (active).

And the viability [1, 26]?
The viability was 104%.

What about the viability [1, 27] of the same compound?
Its viability is 126%.

What about the viability [1, 28] of the same compound?
Its viability is 111%.

And the viability [1, 29]?
Its viability is 96.5% (active).

What about the viability [1, 30] of the same compound?
Its viability is 96.4% (active).

And the viability [1, 31]?
Its viability is 128%.

What about the viability [1, 32] of the same compound?
The viability was 103%.
